Most compounds without a hit are left out; they make up all but 4.7% or so of the library.
FH mod – Identification of activators of human fumarate hydratase by quantitative high-throughput screening; Fumarate hydratase, mitochondrial (Homo sapiens), P07954; FH coupled MDH/diaphorase resazurin fluorescence, 15 min; Potency, µM (doses to about 79.9 µM), for inactives: at the highest dose activity change, negative = inhibition, hits mostly inhibitors; 0.22% of 54,000 active; AID 1347055, 2019; further: potency means the concentration at half of the fitted maximal effect; on the % scale 0 is the no-effect control and ±100 the full control effect; the screen sought activators but most active calls are inhibition curves; nearly all actives have a fitted effect of over 45% in size
HTT-AS act – Primary qHTS for Identification of Small Molecule Activators of Huntingtin-Antisense Promoter Activity. HEK293 HTT-AS promoter firefly luciferase reporter, 24 h; response scale: percent change from vehicle, -100% = no light. Potency, µM (top dose mostly 57.5 µM), inactives show at the top dose activity change, positive = activation, hits mostly activators. 0.24% of 48,000 active. AID 1508624, 2021; further: potency means the concentration at half of the fitted maximal effect; nearly all actives have a fitted effect of over 55% in size
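Firefly luciferase signal from promoter-reporter HEK293 cells was scaled between vehicle (0%) and zero RLU (-100%). Compounds were tested at final concentrations of up to 57.5 uM over 24 h at 37 degrees C. PTC124 at 50 uM final served as control inhibitor.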
HTT prom inh – Primary qHTS for Identification of Small Molecule Inhibitors of Huntingtin Promoter Activity | HEK293 HTT promoter firefly luciferase reporter, 24 h | Potency, µM (doses to about 57.5 µM), inactives show at the top dose activity change, negative = inhibition, usual class: inhibitors | 0.93% of 48,000 active; further: potency means the concentration at half of the fitted maximal effect; nearly all actives have a fitted effect of over 50% in size
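Firefly luciferase signal from promoter-reporter HEK293 cells was scaled between vehicle (0%) and zero RLU (-100%). Compounds were tested at final concentrations of up to 57.5 uM over 24 h at 37 degrees C. PTC124 at 50 uM final served as control inhibitor.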
DRV1 agonist – qHTS for Agonists of Human Resolvin D1 Receptor DRV1 | Probable G-protein coupled receptor 32 (Homo sapiens), O75388 | CHO-K1 GPR32 beta-arrestin PathHunter luminescence, 90 min; zero percent set by DMSO-only wells | activation, % at 76.9 µM | 2.5% of 48,000 active | AID 1346428, 2018;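 active means activation of at least 60% and not above a set upper limit, about 1 call in 100 departs from these limits; inconclusive means activation of 40% to 60%, or above that upper limit; inactive means activation under 40%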; further: 0% is about no effect
Target sequence (O75388 whole entry, looked up): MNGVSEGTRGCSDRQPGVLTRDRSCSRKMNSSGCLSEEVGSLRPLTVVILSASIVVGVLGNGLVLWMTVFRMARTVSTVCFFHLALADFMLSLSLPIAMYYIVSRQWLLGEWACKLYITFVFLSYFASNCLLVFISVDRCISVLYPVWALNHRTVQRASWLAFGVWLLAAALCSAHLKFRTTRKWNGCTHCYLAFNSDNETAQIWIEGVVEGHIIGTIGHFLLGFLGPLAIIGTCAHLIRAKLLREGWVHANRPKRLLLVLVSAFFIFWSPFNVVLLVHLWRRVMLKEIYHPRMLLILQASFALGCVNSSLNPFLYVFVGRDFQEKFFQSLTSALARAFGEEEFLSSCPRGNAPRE
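Step 1: seed CHO-K1 GPR32 beta-arrestin cells, 2,500/well, overnight at 37 °C. Step 2: add compounds, 90 min at 37 °C. Step 3: detection reagent, 1 h ambient, then luminescence.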
NTMT1 inh – Primary qHTS for Inhibitors of N-terminal methyltransferase 1 (NTMT1): MTaseGlo Assay; N-terminal Xaa-Pro-Lys N-methyltransferase 1 (Homo sapiens), Q9BV86; NTMT1 MTase-Glo SAH luminescence, purified enzyme; Potency, µM (series often up to 114 µM), for inactives: top-dose activity change, negative = inhibition, usual class: inhibitors; 2.5% of 59,000 active; AID 1645870, 2021;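 further: potency means the concentration at half of the fitted maximal effect; plate controls were DMSO vehicle for no effect and no enzyme for full effect; nearly all actives have a fitted effect of over 65% in size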
Target sequence (Q9BV86 whole entry, looked up): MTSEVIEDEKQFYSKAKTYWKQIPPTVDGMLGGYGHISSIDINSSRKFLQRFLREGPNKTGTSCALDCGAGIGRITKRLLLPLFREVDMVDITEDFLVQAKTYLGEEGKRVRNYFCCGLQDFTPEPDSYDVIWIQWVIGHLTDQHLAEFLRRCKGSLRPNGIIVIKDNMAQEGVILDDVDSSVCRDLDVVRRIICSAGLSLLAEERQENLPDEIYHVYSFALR
The depositor's hits bear a star; ? = inconclusive; . = not tested or not shown; ! = a repeat was not active; [ ] = another dose, or the depositor's remark. Unless noted, the call rests on the fitted dose curve; in most records, active means well fitted curve in the direction sought with a large enough effect; inconclusive means small, poorly fitted or top-dose-only effect, or another doubt; inactive means no such curve, though single readings can be large; an effect the other way counts as inactive or inconclusive.

SMILES	FH mod	HTT-AS act	HTT prom inh	DRV1 agonist	NTMT1 inh
COc1ccc(S(=O)(=O)N(CC(=O)NCc2ccccc2)c2ccc(C)cc2)cc1OC	-9%	-5%	62%	31	1%
CCCCOc1ccccc1C(=O)Nc1onc2c1CCCC2	-35%	-17%	-29%	-12	-29%
O=c1c(-c2ccc(O)cc2)coc2cc(OC3O[C@H](CO)[C@H](O)[C@H](O)[C@H]3O)cc(O)c12 (some centres undefined)	?	4%	11%	.	24µM*
CCCN1CCN(CCCNC(=O)Cn2c(-c3cccs3)cc3cc(Cl)ccc32)CC1	-2%	-27%	?	27	?
O=c1c2ccccc2nc2sc(Nc3ccc4c(c3)CNC4)nn12	.	.	.	.	50µM*
COc1cccc(NC(=O)CSc2nccn2Cc2ccc3c(c2)OCO3)c1	-8%	6%	8%	75*	-4%
CC1(c2ccc(Cl)cc2)CC(C)(C)N(C(=O)c2ccccc2)c2ccccc21 (centres undefined)	-19%	-40%	25µM*	9	3%
O=C(O)c1cccc(CN2C(=O)/C(=C(\c3ccccc3)c3ccc(Cl)cc3)c3ccccc32)c1	?	.	.	.	28µM*
O=C(COc1ccccc1F)Nc1ccc2nc(SCCOc3ccccc3)sc2c1	2%	-20%	-14%	99*	11%
CN1CCN(CCCN2c3ccccc3Sc3ccc(C(F)(F)F)cc32)CC1	?	-59%	?	64*!	?
COc1cc(C(=O)NC(c2ccccc2Cl)c2cc(Cl)c3cccnc3c2O)cc(OC)c1OC (centres undefined)	-7%	-59%	?	-63	31%
CC(C)(CC(=O)NCc1ccc(Cl)cc1Cl)CC1=NS(=O)(=O)c2ccccc2N1	-29%	-60%	20µM*	110*	2%
COc1cccc(CNC(=O)CN(c2ccc(C(C)C)cc2)S(=O)(=O)c2c(C)n[nH]c2C)c1	-13%	-21%	-5%	71*	-2%
COc1cccc(CNC(=O)c2ccc(NC(=O)N3CC(C)Sc4ccccc43)cc2)c1 (centres undefined)	-18%	-15%	-22%	-17	15%
CCN(C(=O)Cn1cc(C(=O)c2ccc(F)cc2)c(=O)c2ccc(C)nc21)c1cccc(C)c1	2%	-27%	-24%	-18	-3%
Cc1ccc(CCNC(=O)c2ccc3nc(N4CCC(C)CC4)sc3c2)cc1	1%	-73%	0.35µM*	-9	1%
O=C(Cn1nnnc1-c1ccccc1F)Nc1ccc(OC(F)(F)F)cc1	0%	-9%	-4%	75*	13%
COc1cccc(C2c3c(ncn(-c4ccccc4C)c3=N)Oc3ccc4ccccc4c32)c1 (centres undefined)	.	.	.	.	5%
CS(=O)(=O)c1ncc(Cl)c(C(=O)Nc2c(C(=O)Nc3ccccc3)oc3ccccc23)n1	-4%	-4%	-13%	43	8%
CCc1ccc(-c2cc3c(N4CCN(c5ccccc5)CC4)nccn3n2)cc1	-11%	12%	-3%	13	79µM*
Cc1ccc(NC(=O)c2ccc3oc(=O)c(S(=O)(=O)c4ccccc4)cc3c2)cc1C	-16%	-24%	-27%	-1	-1%
CCOc1ccc(-c2nc(CSCC(=O)NCc3ccc(C)cc3)c(C)o2)cc1	-23%	-77%	7.1µM*	-9	79µM*
CCCCCCNC(=O)CCc1c(C)nc2nc(-c3cc(OC)cc(OC)c3)nn2c1C	-6%	-16%	-16%	-1	89µM*
COc1cccc(CNS(=O)(=O)c2ccc3c(c2)C(C(C)C)C(=O)N3)c1 (centres undefined)	-5%	-26%	?	76*	8%
CCc1nn(CC(=O)NCCc2ccc(OC)c(OC)c2)c(=O)c2cc3occc3n12	-4%	-14%	-8%	-3	2%
SMILES	FH mod	HTT-AS act	HTT prom inh	DRV1 agonist	NTMT1 inh
O=C(CSc1nnc(CNC(=O)c2c(F)cccc2Cl)o1)Nc1ccccc1F	4%	-2%	-5%	-10	1%
CCOc1ccc(CCNC(=O)CCCc2nnc3n(CC)c(=O)c4sccc4n23)cc1OCC	2%	-3%	-12%	2	8%
COc1ccccc1NC(=O)c1cc2cc3ccc(OC)c(Cl)c3nc2s1	-6%	-4%	8%	-2	40µM*
Cc1c(P(=O)(c2ccccc2)c2ccccc2)c2ccccc2n1C	.	.	.	.	79µM*
Cc1ccc(Cl)cc1N1CCN(S(=O)(=O)c2ccc3c(c2)C(C(C)C)C(=O)N3)CC1 (centres undefined)	-27%	-27%	?	?	2%
Cc1cc(OCC(=O)Nc2cnn(CCCC(=O)O)c2)ccc1Cl	-6%	-5%	-12%	82*	?
COc1ccc(CNC(=O)C2CCCN(c3nnc(C)c4c(C)n(-c5ccc(C)cc5)nc34)C2)cc1 (centres undefined)	-28%	-18%	1%	-1	79µM*
Cc1ccc(CNC(=O)c2ccc3c(c2)c(C)c(C)n3Cc2ccccc2)o1	-27%	-19%	-11%	-31	22µM*
COc1cccc(C(=O)Nc2ccccc2C(=O)OCc2cc(=O)n3nc(C4CC4)sc3n2)c1	4%	3%	-13%	-6	15%
COc1ccc(-c2noc(-c3ccc(N4CCN(C)CC4)c([N+](=O)[O-])c3)n2)cc1	-4%	24%	2%	6	-28%
COc1ccc(Nc2oc(-c3ccc(COc4ccc(OC)cc4)o3)nc2C#N)cc1	3%	-34%	?	71*	6%
CC(C)C(=O)Oc1ccc(CO)cc1[C@H](CCN(C(C)C)C(C)C)c1ccccc1	?	-11%	-5%	.	22µM*!
Cc1cccc(NC(=O)Cn2nc3c4ccccc4n(Cc4ccccc4)cc-3c2=O)c1	5%	-13%	-8%	?	-20%
COc1ccc(C(=O)Nc2ccc(-c3nc4ncccc4o3)cc2)cc1	-4%	13%	23%[11.5 µM]	12	-7%
Cc1cccc(NS(=O)(=O)c2ccc3[nH]c(=O)[nH]c3c2)c1C	-22%	-18%	-16%	13	3%
CCc1ccc(NC(=O)Cn2nc(SC)c(S(=O)(=O)c3ccc(OC)cc3)c2N)cc1	-24%	-2%	-19%	15	8%
CCCCNC(=O)CCc1c(C)nc2cc(-c3ccccc3)nn2c1C	-2%	-70%	2µM*	-4	-7%
Cc1ccc(-c2nc3ccccn3c2Nc2ccc3c(c2)OCO3)o1	?	12%	9%	-4	16µM*
Cc1ccc(NC(=O)CSc2nc3ccc(NC(=O)CCc4ccccc4)cc3s2)cc1	-1%	-3%	-5%	66*	2%

Bioassay records as filed in PubChem.
